The source of these data is PubChem BioAssay (NCATS).

The target in assay [1] is Cellular tumor antigen p53 (Homo sapiens) (UniProt P04637). In words: Primary qHTS for small molecule compounds that upregulate eGFP-tagged delta133p53alpha (in N-terminal) cells. (AID 2060322).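 Note: series mostly up to about 56 µM; 0% = DMSO vehicle and 100% = reference activator; nearly all actives have a fitted effect of over 75% in size.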 As to conditions: NCI-H358 eGFP-delta133p53alpha fluorescence, 24 h; activation: active compounds read high. In a few lines:
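NCI-H358 cells pre-induced 24 h with 10 ng/ml doxycycline to express N-terminal eGFP-delta133p53alpha, then dosed 24 h at 37C without doxycycline; fixed, Hoechst-stained, GFP intensity by laser scanning cytometry, normalized to DMSO (0%) and 57.5 uM 5-azacytidine (100%).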
Background: Quantitative high-throughput screening tests each substance at several concentrations.

Assay [2] has the same target. In words: Primary qHTS for small molecule compounds that upregulate eGFP-tagged delta133p53alpha (in C-terminal) cells. (AID 2060324). Note: potency is the fitted concentration of half-maximal effect. Put shortly: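 NCI-H358 cells pre-induced 24 h with 100 ng/ml doxycycline to express delta133p53alpha-eGFP, then dosed in doxycycline-free medium for 24 h at 37C. Fixed, Hoechst-stained; GFP intensity by laser scanning cytometry, normalized to DMSO wells.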

The target of assay [3] is Aldehyde dehydrogenase, mitochondrial (Homo sapiens) (UniProt P05091). Description: qHTS for Inhibitors of the Aldehyde Dehydrogenase Family (ALDH2) Validation screens (AID 2061302; active = well fitted inhibition curve with a large enough effect; title and protocol of this record describe different tests; note: potency is the fitted concentration of half-maximal effect).
Assay [4] can be described thus: BET inhibitor-based combinations targeting novel dependencies in MECOM-rearranged (r) AML: MV-4-11 cell line (AID 2202233). Note: nearly all actives have a fitted effect of over 45% in size. Note: potency is the fitted concentration of half-maximal effect. In a few lines: (§1)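 Using pin-tool transfer, drugs were added in 11 doses to cells (500/well), incubated 48 hr, and assessed with CellTiter-Glo. Z-AUC is a mean-centring transformation applied separately to each screened line.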
Assay [5] concerns the target Aldehyde dehydrogenase, mitochondrial (Homo sapiens) (UniProt P05091). In words: qHTS for Inhibitors of the Aldehyde Dehydrogenase Family (ALDH2) Confirmatory screens (AID 2061303; active = well fitted inhibition curve with a large enough effect; title and protocol of this record describe different tests; note: % is set by controls: 0 for no effect and ±100 for the full control effect; nearly all actives have a fitted effect of over 45% in size).
Assay [6] can be described thus: qHTS for Inhibitors of the Aldehyde Dehydrogenase Family (ALDH1A2, ALDH1A3, ALDH2, ALDH3A1) (AID 2061307). For Potency: test system not described further here; potency is the fitted concentration of half-maximal effect. Note: nearly all actives have a fitted effect of over 50% in size.
Assay [7] addresses Retinaldehyde dehydrogenase 3 (Homo sapiens) (UniProt P47895). In words: qHTS for Inhibitors of the Aldehyde Dehydrogenase Family (ALDH1A3) Confirmatory screens (AID 2061311). Note: nearly all actives have a fitted effect of over 60% in size. Note: potency is the fitted concentration of half-maximal effect.
Assay [8] concerns the target Retinal dehydrogenase 2 (Homo sapiens) (UniProt O94788). In words: qHTS for Inhibitors of the Aldehyde Dehydrogenase Family (ALDH1A2) Confirmation screens (AID 2061314). Note: nearly all actives have a fitted effect of over 65% in size. Note: potency is the fitted concentration of half-maximal effect.
Assay [9] has as its target Aldehyde dehydrogenase 1A1 (Homo sapiens) (UniProt P00352). In words: qHTS for Inhibitors of the Aldehyde Dehydrogenase Family (ALDH1A1) Confirmatory screens (AID 2061316). Note: nearly all actives have a fitted effect of over 65% in size. Note: potency is the fitted concentration of half-maximal effect.
The nature of assay [10]: BET inhibitor-based combinations targeting novel dependencies in MECOM-rearranged (r) AML: OCI-AML3 cell line (AID 2202232). Note: nearly all actives have a fitted effect of over 35% in size. Note: potency is the fitted concentration of half-maximal effect. As to conditions: Potency: OCI-AML3 viability. In a few lines: (§2)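 Viability of cells (500 per well) is scored by luminescent CellTiter-Glo at 48 hr post-dosing. Eleven-point titrations are normalized to DMSO and empty controls and reduced to AUC values.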

Assay [11] in a line: BET inhibitor-based combinations targeting novel dependencies in MECOM-rearranged (r) AML: UCSD-AML1 cell line (AID 2202235). Note: nearly all actives have a fitted effect of over 40% in size. Note: potency is the fitted concentration of half-maximal effect. Put shortly: as §1
Assay [12] in a line: BET inhibitor-based combinations targeting novel dependencies in MECOM-rearranged (r) AML: AML-191 cell line (AID 2202236; note: nearly all actives have a fitted effect of over 35% in size; note: potency is the fitted concentration of half-maximal effect). Put shortly:
as §2

The nature of assay [13]: BET inhibitor-based combinations targeting novel dependencies in MECOM-rearranged (r) AML: SET-2 cell line (AID 2202231).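 For viability: plate controls were DMSO treated cells for no effect and wells without cells for full effect.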 Note: nearly all actives have a fitted effect of over 35% in size. Note: potency is the fitted concentration of half-maximal effect. The following applies: SET-2 AML cells viability, CellTiter-Glo luminescence, 48 h; viability: active compounds read low, concentration not given here. Put shortly:
as §2

Assay [14] is described as follows: BET inhibitor-based combinations targeting novel dependencies in MECOM-rearranged (r) AML: HNT-34 cell line (AID 2202234).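 Note: plate controls were vehicle wells for no effect and cell-free wells for full effect; nearly all actives have a fitted effect of over 35% in size.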 In a few lines: as §1
Assay [15] in a line: BET inhibitor-based combinations targeting novel dependencies in MECOM-rearranged (r) AML: AML-194 cell line (AID 2202237;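 note: plate controls were vehicle wells for no effect and wells without cells for full effect; nearly all actives have a fitted effect of over 40% in size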). Put shortly: as §2
In assay [16] the target is Retinaldehyde dehydrogenase 3 (Homo sapiens) (UniProt P47895). Description: qHTS for Inhibitors of the Aldehyde Dehydrogenase Family (ALDH1A3) Validation screen (AID 2061312). Note: % is set by controls: 0 for no effect and ±100 for the full control effect; nearly all actives have a fitted effect of over 45% in size.
The target is the same in assay [17]. In words: qHTS for Inhibitors of the Aldehyde Dehydrogenase Family (ALDH1A3) Primary screen (AID 2061315).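 Note: plate controls were DMSO vehicle for no effect and reference inhibitor for full effect.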

“And” between values parts separate entries of the source, which are not always exact repeats. Equal entries are not always repeated. Records with an inconclusive call do not appear. A number with no mark means an inactive call. The source made the active and inactive calls. Unless noted, calls come from the whole dose curve; as a rule, active = well fitted curve in the direction sought with a large enough effect; inconclusive = small, poorly fitted or top-dose-only effect, or another doubt; inactive = no such curve, though single readings can be large; an effect the other way counts as inactive or inconclusive.

Chain of Cellular tumor antigen p53 (Homo sapiens) (P04637 whole entry, looked up): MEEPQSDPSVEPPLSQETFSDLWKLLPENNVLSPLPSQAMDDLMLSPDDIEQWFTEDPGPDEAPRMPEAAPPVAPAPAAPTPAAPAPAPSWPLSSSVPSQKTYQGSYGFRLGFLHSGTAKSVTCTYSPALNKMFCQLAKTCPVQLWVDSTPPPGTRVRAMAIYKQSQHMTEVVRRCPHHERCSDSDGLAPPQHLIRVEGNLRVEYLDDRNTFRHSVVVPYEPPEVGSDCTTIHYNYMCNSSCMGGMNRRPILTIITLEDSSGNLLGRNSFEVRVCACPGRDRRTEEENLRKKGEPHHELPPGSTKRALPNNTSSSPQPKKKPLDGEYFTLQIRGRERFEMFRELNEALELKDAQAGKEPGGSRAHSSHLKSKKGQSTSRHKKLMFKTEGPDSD

Regarding `O=c1cc(N2CCOCC2)oc2c(-c3ccccc3)cccc12`, in assay [1], the activation was 3.72% and -10.8%. The Potency result in [2] and in assay [3] was “inactive” in each case. Also, the Potency in assay [4] is 13.2 µM (active).

On to `C[N+](C)(C)CCOC(=O)CCC(=O)OCC[N+](C)(C)C`, for which the activation in assay [1] is -8.47%. Moreover, the Potency entry in assay [2], in assay [5], in assay [6], in assay [7], in [8] and in assay [9] was “inactive” throughout.

Turning to `CCCCCCCCCCCCCCCCCCN(CCCCCCCCCCCCCCCCCC)CCCN(CCO)CCO`, the activation in assay [1] was -13.9%. For the same compound, in assay [3], the Potency entry was “inactive”.

Turning to `Oc1cc(O)cc(/C=C/c2ccc(O)c(O)c2)c1`, the activation in assay [1] was 11.9%. Also, in [2], the Potency result was “inactive”. The Potency in [10] is 10.5 µM (active); in assay [4] it was 10.5 µM (active); in [11], 18.6 µM (active); in [12], 16.6 µM (active).

Turning to `O=c1ccc2ccc(O)c(O)c2o1`, the activation in [1] is 0.546% and -34.3%. Besides, the Potency result in assay [2] and in assay [8] was “inactive” each time. In addition, in [7], the Potency is 8.96 µM (active).

As for `OCC1O[C@H]([S-])[C@H](O)[C@@H](O)[C@@H]1O.[Au+]` (stereo partly drawn), the activation in [1] is 21.8%. The Potency result in assay [3], in assay [5] and in assay [9] was “inactive” each time. Moreover, the Potency in assay [6] is 2.83 µM (active).

As to `O=C1Cc2c([nH]c3ccc(Br)cc23)-c2ccccc2N1`, the activation in assay [1] is -51%. Further, in assay [3], the Potency result is “inactive”.

Turning to `O=C1NC(=O)C(c2ccccc2[N+](=O)[O-])=C1Nc1ccc(O)c(Cl)c1`, the activation in assay [1] was -20.1% and -30.9%. Moreover, in [2], the Potency result is “inactive”. The Potency in [4] is 20.9 µM (active).

Take `N#C/C(=C\c1ccc(O)c(O)c1)C(=O)NCCCNC(=O)/C(C#N)=C/c1ccc(O)c(O)c1`: in assay [1], the activation was -33.4%. Also, in assay [2], the Potency entry was “inactive”. Moreover, the Potency in assay [7] was 2.83 µM (active).

Consider `O=C1NC(=O)/C(=C/c2ccc(-c3ccc(F)cc3O)o2)S1`, for which, in assay [1], the activation was -29.7%. Moreover, the Potency entry in assay [3] was “inactive”.

On to `Cc1[nH]c(=O)c(C#N)cc1-c1ccc2nccn2c1`, for which the activation in assay [1] was -19.2% and 47.5% and 13.7%. In [2], the Potency is 30.1 µM (active). Further, the viability in assay [13] is 118%. The Potency result in assay [10], in assay [4], in assay [14], in assay [11], in assay [12] and in [15] was “inactive” throughout.

On to `Clc1ccc2c(N3CCN(CCCN4CCN(c5ccnc6cc(Cl)ccc56)CC4)CC3)ccnc2c1`, for which the activation in [1] was 26.5%. Also, the Potency result in [2], in assay [6], in [10], in assay [14], in assay [11] and in assay [12] was “inactive” in each case. Moreover, in assay [15], the Potency result is “inactive”. In [13], the viability was 76.4%.

Consider `CC(C)(C)c1cc(/C=C(\C#N)C(N)=S)cc(C(C)(C)C)c1O`, for which the activation in assay [1] was 0.225%. Moreover, the Potency result in [3] was “inactive”.

Take `[N-]=[N+]=Nc1ccc(C(=O)CSC[C@H](NC(=O)CC[C@H](N)C(=O)O)C(=O)NCC(=O)O)cc1`: the activation in [1] was -38.2%. The Potency result in [3] is “inactive”.

For `CN1CCN(C2=Nc3ccccc3Oc3ccc(Cl)cc32)CC1`, the activation in assay [1] was -10% and -16.8%. In addition, the Potency result in assay [2] and in assay [16] was “inactive” each time.

Turning to `OCc1ccc(-c2nn(Cc3ccccc3)c3ccccc23)o1`, in assay [1], the activation is -12.3% and 3.48%. In addition, in assay [2], the Potency entry is “inactive”. The Potency is 16.6 µM (active) in assay [13], 5.9 µM (active) in [4] and 20.9 µM (active) in assay [11].

`N#CC(=C(\N)Sc1ccccc1N)/C(C#N)=C(/N)Sc1ccccc1N`: the activation in assay [1] was -29.9%. The Potency result in assay [3] is “inactive”.

For `O=C(O)C1=CCCN(CCON=C(c2ccccc2)c2ccccc2)C1`, the activation in assay [1] was 20.9%. Also, the Potency result in [2] and in assay [16] was “inactive” throughout.

For `COc1ccc(NC(=O)/C=C/c2ccc(Cl)cc2)cc1`, the activation in assay [1] was -18.7%. Moreover, the Potency result in assay [2] and in [16] was “inactive” in each case.

In the case of `COc1ccc(/C=C/C(=O)Nc2ccccc2C(=O)O)cc1OC`, in assay [1], the activation is 22.3% and 8.92%. The Potency entry in assay [2], in assay [17], in [10], in [4], in assay [14] and in assay [11] was “inactive” throughout. Also, the Potency entry in [12] and in [15] was “inactive” each time. Moreover, the viability in [13] was 104%.

In the case of `CCCCS(=N)(=O)CC[C@H](N)C(=O)O` (stereo partly drawn), in assay [1], the activation was -3.27%. The Potency result in assay [2] and in assay [16] was “inactive” in each case.

On to `O=C1c2ccccc2C(=O)c2c(NCCc3ccc(O)cc3)ccc(NCCc3ccc(O)cc3)c21`, for which the activation in assay [1] was -13.7%. In addition, the Potency result in [3] is “inactive”.

`O=C(Nc1cccc(C(=O)Nc2ccc(S(=O)(=O)O)c3cc(S(=O)(=O)O)cc(S(=O)(=O)O)c23)c1)Nc1cccc(C(=O)Nc2ccc(S(=O)(=O)O)c3cc(S(=O)(=O)O)cc(S(=O)(=O)O)c23)c1`: in [1], the activation is -8.79%. For the same compound, the Potency entry in assay [2] and in [16] was “inactive” in each case.

`CCOC(=O)c1cnc2c(cnn2CC)c1NN=C(C)C`: in assay [1], the activation was 11.7% and -44.5%. In addition, the Potency result in assay [3], in assay [5] and in assay [6] was “inactive” in each case.

Take `CCN(CC)C(C)CN1c2ccccc2Sc2ccccc21` (stereo not drawn): the activation in [1] was -8.47% and -0.322%. The Potency entry in [2] and in [16] was “inactive” throughout.

Regarding `COC1=C(OC)C(=O)c2ccccc2C1=O`, the activation in [1] is -31%. The Potency result in assay [3], in assay [5] and in assay [6] was “inactive” in each case. Further, the Potency in assay [7] was 0.712 µM (active); in assay [8] it was 2.52 µM (active).

In the case of `CC1=C(/C=C/C(C)=C/C=C/C(C)=C/C(=O)O)C(C)(C)CCC1`, the activation in assay [1] is 11.9% and -12.6%. The Potency entry in [2], in assay [11] and in assay [15] was “inactive” throughout. Besides, in assay [13], the viability is 106%. Also, the Potency in assay [10] is 7.42 µM (active); in assay [4], 0.59 µM (active).

For the compound `O=c1onc2cnc3ccccc3n12`, the activation in [1] was 14.8%. Also, the Potency is 6.31 µM (active) in assay [3], 0.0318 µM (active) in assay [6] and 4 µM (active) in assay [9].

A word on the viability: it is a read-out of living cells in per cent, often relative to untreated cells.
